Growth data for 40 compounds are collected here from PubChem BioAssay (NCI).

This is part of a sample that, as a whole, favours compounds with a hit. Of some 83,000 tested, about 20% had one in any assay.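 Percent growth is the endpoint: 0 to 100 indicates growth inhibition (40 means 60% inhibition), 0 means no net growth, and negative values indicate cell death.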 A number with no mark means an inactive call. The source made the active and inactive calls.

For the test, the system named is LOX IMVI melanoma. The experiment in a line: NCI-60 one-dose screen, 48 h (100 = growth as untreated, 0 = no growth, -100 = all killed). The conditions noted are these: 10 µM unless noted. As to the method:
Growth inhibition of the LOX IMVI human tumor cell line is measured as a screen for anti-cancer activity. Cells are grown in 96 well plates and exposed to the test compound for 48 hours. Compounds are tested at a single concentration, which is 10^-5 M for most compounds. The reported endpoint is percent growth (GI% or GIPRCNT), where numbers from 0 - 100% represent growth inhibition, and numbers from -100% - 0 represent cell death. For example, a value of 40 represents 60% growth inhibition. A value of 0 means no net growth occurred over the course of the experiment. A value of -40 indicates 40% of cells at the beginning of the experiment died by the end of the experiment. A value of -100 means all cells are dead at the end of the experiment.
NCI-60 Human Tumor Cell Lines Screen was performed using the standard one-dose NCI protocol, which is described in more detail at https://dtp.cancer.gov/discovery_development/nci-60/default.htm.
Compounds with GIPRCNT values below 10 were considered active. Activity score was based on GIPRCNT using the following formula: […]
Score is 0 for GIPRCNT values of 100 or above, 50 for GIPRCNT values of 0, and 100 for GIPRCNT values of -100.
For `C/C(=N/N)c1nnn(-c2ccc(Br)cc2)c1C`, the growth was 86.2%.

Take `CC(=O)Nc1nc(C)c(-c2csc(Nc3ccccc3)n2)s1`: the growth was 21.4%.

On to `COc1ccc(Cn2cc(C#N)c(N)c2C(C)=O)cc1`, for which the growth was 98.6%.

In the case of `COc1cccc2c1[C@H](OC)[C@]13O[C@@]1(C2=O)[C@H](O)[C@H](C)[C@@](O)(C(=O)[C@@H]1O[C@H]1C)[C@@H]3O`, the growth is -62% (active).

As to `COc1ccc(/C=N/NC(=O)c2c(N)nn(C)c2Nc2ccccc2)cc1Oc1ccccc1`, the growth is 95.3%.

For `COc1ccc(C2CC(c3cccc(OCCCCOc4cccc(C5=NOC(c6ccc(OC)cc6)C5)c4)c3)=NO2)cc1` (stereo not given), the growth was 17.9%.

Take `CC1=C(C)C(=O)C(Nc2ccc(C)cc2)=C(Br)C1=O`: the growth was 29.9%.

On to `CN1CCN(c2ccc(Nc3nc(NCCCNS(=O)(=O)c4cccc(F)c4)c4sccc4n3)cc2)CC1`, for which the growth was -58.1% (active).

In the case of `Cc1cc(Br)ccc1-n1cc(C#N)c(N)c1C(=O)c1ccc(Br)cc1`, the growth was 96.6%.

`C#C[C@]1(O)CC[C@H]2[C@@H]3CC=C4c5sc(Nc6ccc(C)cn6)nc5CC[C@]4(C)[C@H]3CC[C@@]21C`: the growth was -61.7% (active).

`CCCCc1nc2c(N)nc3ccccc3c2n1Cc1ccc(OC)cc1`: the growth was 75%.

Take `Brc1ccc2[nH]cc(-c3nn4cc(-c5nccs5)nc4s3)c2c1`: the growth was 8.86% (active).

On to `O=c1oc2ccc(-c3ccc(F)cc3F)cc2c(=O)n1-c1ccc(Br)cc1F`, for which the growth was 88.2%.

On to `C[C@H]1OCC2(CCN(c3cnc(C(=O)Nc4cc(F)cc5cccnc45)cn3)CC2)[C@H]1N`, for which the growth was 33.2%.

As for `CC1=C(C)C(=O)C(Nc2cccc(C(F)(F)F)c2)=C(Br)C1=O`, the growth was 6.64% (active).

Consider `CCNC(=O)Oc1ccc(/C(=C(/C)c2ccc(Cl)cc2)c2ccc(OCCN3CCCCCC3)cc2)cc1`, for which the growth was -87.8% (active).

For the compound `CN1CCN(CC#CCn2c3c(c4ccccc42)C[C@]2(C)[C@H]4CC=C5[C@@H]6CC(C)(C)CC[C@]6(C(=O)N6CCOCC6)CC[C@@]5(C)[C@]4(C)CC[C@H]2C3(C)C)CC1`, the growth is -46.1% (active).

Turning to `Cn1cc(-c2nnc(N)nc2-c2c[nH]c3ccc(F)cc23)c2cc(Br)ccc21`, the growth was 29%.

On to `Cc1ccc(/C(N)=N/C(N)=N/c2nc3ccccc3s2)cc1`, for which the growth was -17% (active).

For the compound `CCOC(=O)c1ccccc1NC1=C(Cl)C(=O)c2nc(C)ccc2C1=O`, the growth was 98.7%.

On to `CN(C)S(=O)(=O)c1ccc(-c2nc(C(Cl)Cl)nc3cc(-c4ccc(F)cc4)nn23)cc1`, for which the growth is -6.07% (active).

As for `CC(C)(C)OC(=O)Nc1ccc(-c2cccc(Oc3ccc4nnc(Cl)n4n3)c2)cc1`, the growth is 82.9%.

On to `NCCNC(=O)c1cccc(COc2ccccc2NC(=O)c2cc(Cl)c(Cl)[nH]2)c1`, for which the growth was 81.5%.

As for `CN1CC[C@@H]2[C@@]3(C)CC[C@H](O)C(C)(C)[C@@H]3CC[C@@]2(C)[C@]2(C)CC[C@@]3(CO)CCC(C)(C)C[C@@H]3C12` (stereo not given in full), the growth is 84.8%.

Consider `CCCNNC(=O)c1ccc(-c2ccc(NC(=O)CCCCCCC(=O)N[C@H](C(=O)N3C[C@H](O)C[C@H]3C(=O)N[C@@H](C)c3ccc(-c4scnc4C)cc3)C(C)(C)C)cc2)cc1`, for which the growth is -41.8% (active).

With `Cc1cc(=O)[nH]c(O)c1C#N`, the growth was 95.1%.

Take `CNC(=O)Nc1ccc(Nc2cc(-c3ccc(-n4cccn4)cc3)[nH]n2)c(C)c1`: the growth was 129%.

`O=C(CCCCCCN1CC(=O)N2[C@@H](c3ccc(Cl)s3)c3[nH]c4ccccc4c3C[C@H]2C1=O)NO`: the growth is -62.7% (active).

As to `CN1CCN(c2ccc(Nc3nc(NCCNS(=O)(=O)c4ccc5ccccc5c4)c4sccc4n3)cc2)CC1`, the growth was -77.3% (active).

For the compound `CCOC(=O)c1c(NC(=O)c2ccc(C(F)(F)F)cc2)sc2c(CN3CCN(C)CC3)c(O)ccc12`, the growth is -93.1% (active).

With `CCOC(=O)c1ccc(NC2=C(Cl)C(=O)c3nc(C)ccc3C2=O)cc1`, the growth was 0.747% (active).

On to `CCCCSC1=C(Cl)CN(c2ccc(Cl)cc2)C1=O`, for which the growth is 62.4%.

On to `C#C[C@]1(O)CC[C@H]2[C@@H]3CC=C4c5sc(Nc6cccc(F)c6)nc5CC[C@]4(C)[C@H]3CC[C@@]21C`, for which the growth was -57.6% (active).

With `Cc1ccc2c(n1)C(=O)C(Cl)=C(Nc1ccc(C#N)cc1)C2=O`, the growth was 70.4%.

As to `O=C(CN1CCN(c2cc(=O)[nH]c3ccc(F)cc23)CC1)N(c1ccccc1)c1ccccc1`, the growth was 101%.

Regarding `O=C(CSc1nnc(-c2ccc(Cl)cc2)n1-c1ccccc1)Nc1cccc(F)c1`, the growth is 0.1% (active).

With `COc1ccc(/C=N/NC(=O)c2c(N)nn(C)c2Nc2ccccc2)cc1`, the growth was 18.9%.

In the case of `CCN(CC)CCOc1ccc(C(=C(C)Cc2ccc(OC)cc2)c2ccc(OCCN(CC)CC)cc2)cc1`, the growth was -80.7% (active).

Regarding `CNCCN(C)c1ccc(Nc2cc(NC3CC3)n3ncc(C#N)c3n2)cc1NC(C)=O`, the growth was -25.7% (active).

As for `COc1cc(/C=N\NC(=O)c2ccc3nc(-c4ccc(Br)cc4)[nH]c3c2)cc(OC)c1OC`, the growth is 35.2%.
